Assay outcomes as filed in PubChem BioAssay.
PKM2 activator: qHTS Assay for Activators of Human Muscle isoform 2 Pyruvate Kinase; AID 1631, 2009; purified PKM2, Kinase-Glo ATP luminescence, activation; response scale: 0% is enzyme alone, no compound; Potency, µM (top dose mostly 57.5 µM), for the others: top-dose activation, most hits filed as activators; 260,000 tested, 0.34% active; note: potency is the fitted concentration of half-maximal effect; % is set by controls: 0 for no effect and ±100 for the full control effect; nearly all actives have a fitted effect of over 55% in size
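ATP formation by purified human PK-M2, quantified via coupled luciferase luminescence after 1 h at room temperature with 0.1 mM ADP and 0.5 mM PEP final.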
PTAP TSG101 blk: qHTS Assay for Iinhibitors of HIV-1 Budding by Blocking the Interaction of PTAP/TSG101 | Fluorescence polarization, FITC-PTAP peptide / Tsg101 binding | Potency, µM (titrated, usually from 115 µM), without a hit: top-dose activity change, negative = inhibition, hits mostly inhibitors | Tumor susceptibility gene 101 protein (Homo sapiens), Q99816 | 340,000 tested, under 10 active; active = well fitted inhibition curve with a large enough effect in the main read-out, with a control signal flat, not every such curve was filed as active; inconclusive = small, poorly fitted or top-dose-only effect, or effect the other way, or a change in a side signal; inactive = no such curve, though single readings can be large or run the other way; note: potency is the fitted concentration of half-maximal effect; % of control where 0% means no effect
Target sequence (Q99816 whole entry, looked up): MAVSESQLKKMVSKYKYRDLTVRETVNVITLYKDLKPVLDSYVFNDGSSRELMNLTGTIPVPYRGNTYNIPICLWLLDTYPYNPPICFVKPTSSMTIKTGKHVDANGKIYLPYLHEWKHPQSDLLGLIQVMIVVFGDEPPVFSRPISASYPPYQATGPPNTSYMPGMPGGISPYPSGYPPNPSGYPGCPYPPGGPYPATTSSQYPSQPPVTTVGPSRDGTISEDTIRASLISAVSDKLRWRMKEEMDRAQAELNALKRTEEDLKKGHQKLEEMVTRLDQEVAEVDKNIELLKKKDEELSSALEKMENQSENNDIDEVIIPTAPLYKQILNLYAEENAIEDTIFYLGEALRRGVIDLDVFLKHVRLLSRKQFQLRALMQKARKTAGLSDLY
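Fluorescence anisotropy tracks displacement of a FITC-tagged PTAP peptide (50 nM) from the Tsg101 binding domain (10 uM), following a 20 min room-temperature incubation at pH 7.5.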
IL2 activator: qHTS of IL-2 Activators | 360,000 tested, 0.065% active | IL-2 activation reporter assay, cell-based qHTS; stimulated with anti-CD3/CD4/CD28 beads; in transgenic mouse T cells | AID 652025, 2013 | activation, % (series mostly up to about 46 µM); in the data active = activation above about 50%; inconclusive = mostly about 30% to 49%; note: 0% is about no effect
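Unstimulated transgenic mouse T cells; 60-min compound exposure; bead-based TCR/CD4/CD28 stimulation; 18 h culture, 37 degrees C; dual fluorescence (EGFP, DsRed) plate cytometry.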
TRPML1 blocker: qHTS for Inhibitors of the Human Mucolipin Transient Receptor Potential 1 (TRPML1) | Mucolipin-1 (Homo sapiens), Q9GZU1 | TRPML1-inducible cells, Ca2+ dye fluorescence, FDSS; stronger effect = lower value; inhibition of EC80 agonist-evoked calcium signal | activity change, negative = inhibition, % (no concentration beside the values) | 390,000 tested, 0.02% active | AID 624415, 2012; in the data active = activity change below about -50%; inconclusive = between about -30% and that limit;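 note: stimulus is agonist 54-4 at its EC80 concentration; % is set by controls: 0 for no effect and ±100 for the full control effect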
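TRPML1-DL cells, Tet-induced overnight (~16 h, 37 °C) at 1,500 cells/well, were loaded with Ca8 no-wash dye plus quencher for 45-90 min at room temperature. Compounds were pinned during FDSS kinetic reading; agonist 54-4 at EC80 (4 uM final) then added.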
TRPML1 ag: qHTS for Agonists of the Human Mucolipin Transient Receptor Potential 1 (TRPML1); Mucolipin-1 (Homo sapiens), Q9GZU1; 410,000 tested, 0.12% active; activation, % (concentration not given with the values); AID 624414, 2012; TRPML1-expressing cells, Ca2+ dye fluorescence, FDSS; in the data active = activation above about 50%; inconclusive = mostly about 30% to 49%; note: 0% is about no effect
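Cells: TRPML1-DL, 1X Tet inducer, ~16 h at 37 degrees C/5% CO2. Dye: ABD Ca8 no-wash + quencher, 45-90 min RT. Read: 10 s baseline, compound add, 110 s agonist phase; 54-4 EC80 (4uM final), 110 s antagonist phase.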
BRCA1 expr up: qHTS Assay to Identify Small Molecule Activators of BRCA1 Expression; MCF7-BRCA1-FFLuc reporter, luminescence, 48 h; response scale: scaled: vehicle 0%, 10 µM genistein 100%; Potency, µM (doses to about 46.1 µM), for inactives: top-dose activation, most hits filed as activators; 380,000 tested, 1.1% active; AID 624202, 2012; note: potency is the fitted concentration of half-maximal effect; nearly all actives have a fitted effect of over 80% in size
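Quantitative HTS in MCF7 cells stably reporting BRCA1 expression via firefly luciferase. Compound treatment lasts 48 h at 37 °C in phenol-red free MEM. Activation is expressed relative to genistein at 10 microM and DMSO.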
* marks the source's active call; other numbers are inactive results; ? = inconclusive; . = no result given; [ ] = dose if it differs, or a comment. An excerpt weighted towards active compounds, which were near 1.3% of everything screened. Unless noted, calls come from the whole dose curve; as a rule, active = well fitted activation curve with a large enough effect; inconclusive = small, poorly fitted or top-dose-only effect; inactive = no such curve, though single readings can be large or run the other way.

SMILES	PKM2 activator	PTAP TSG101 blk	IL2 activator	TRPML1 blocker	TRPML1 ag	BRCA1 expr up
CCOC(=O)c1ccc(N/C=C/C(=O)c2ccc(OC)cc2)cc1	-3.2%	-1.2%	-2.4	-8.1	-0.1	54.5%
O=[N+]([O-])c1ccc(-c2nc3ccc([N+](=O)[O-])cc3[nH]2)cc1	1.0%	0.7%	-0.4	-0.7	-0.2	-23.6%
CCOC(=O)N1CCN(C(=O)c2cc3c(s2)-c2c(C)cccc2OC3)CC1	.	-5.1%	-0.4	22.8	3.1	3.0%
CN(C)c1ccc(N=Nc2ccc3ncccc3c2)cc1	.	1.4%	-0.6	-4.0	0.9	31.4%
CCCCc1ccc(NC(=O)CC(C)(C)C)cc1	-7.6%	-0.8%	-6.2	-2.7	-0.3	12.6µM*
CC(=O)Nc1sc2c(c1-c1nc3ccccc3s1)CCN(C(C)C)C2	2.8%	-7.1%	-0.3	18.9	10.2	-77.5%
CN1CCN(C(=O)c2cc(COc3c(F)cccc3F)on2)CC1c1ccccc1 (stereo not given)	17.8µM*	-9.4%	-0.2	-10.4	1.6	29.8%
COc1ccc(CNC(=O)N2CCN(S(=O)(=O)c3ccccc3)CC2)cc1	.	-5.2%	-0.1	10.2	-0.6	-14.1%
CC(/C=N/NC(=O)CSc1nc2ccccc2n1C)=C\c1ccco1	5.01µM*	-5.4%	2.1	14.9	3.5	-44.0%
CCOc1ccc(-c2nnc(SCC(=O)NCCC(C)C)nc2-c2ccc(OCC)c(OC)c2)cc1OC	.	.	.	48.0	1.7	.
Cn1c(=O)c2cc(NC(=O)Cc3ccccc3F)ccc2n1-c1ccc(C(C)(C)C)cc1	.	.	-0.5	.	63.3*	-51.9%
CCOC(=O)COc1cc(C)c(Cl)cc1C(=O)c1ccn2nc(-c3ccc(OC)cc3)cc2n1	.	.	.	-14.2	-0.2	-14.6%
O=C(CCc1ccccc1)n1nc(-c2ccco2)nc1SCc1ccccc1	5.5%	-0.1%	-1.0	-7.8	0.3	10µM*
COc1ccc(C(=O)Nc2ccc(N3CCN(c4ccccc4)CC3)c(C(=O)O)c2)cc1	.	.	.	14.5	-0.3	.
O=C(CSc1ccccc1C(=O)O)c1ccc(Cl)cc1	.	-10.6%	-0.4	-13.6	1.4	10µM*
O=C(Cn1cc(S(=O)(=O)Cc2ccc(F)cc2)c2ccccc21)NCCc1ccccc1	.	.	.	25.7	1.1	.
CCOC(=O)/C(=C\C=C1/Sc2ccccc2N1CC)C(C)=O	7.4%	?	23.6	-7.1	88.8*	16.7%
CC(=O)Oc1ccc(/C=N/NC(=S)Nc2ccccc2)cc1	-1.4%	-1.3%	-0.9	-6.7	0.2	11.2µM*
COc1ccccc1N=c1oc2cc(O)ccc2cc1C(N)=O	-8.1%	-0.2%	-0.4	13.8	1.8	10µM*
C=CCSc1nncn1/N=C/c1ccc(OC)cc1	-0.6%	-9.7%	-0.7	0.9	-0.3	2.24µM*
COc1ccccc1C(=O)Nc1ccccc1N1CCN(S(C)(=O)=O)CC1	6.6%	-10.1%	0.0	-5.4	-0.4	-24.3%
COc1cccc(C(=O)Nc2nc3c(s2)CN(C)CC3)c1	4.1%	-0.3%	-0.8	9.2	-0.4	14.1µM*
O=C(NCc1ccc(F)cc1)C1CCCN(c2ncnc3onc(-c4ccc(F)cc4)c23)C1 (stereo not given)	.	.	.	-16.1	-0.5	.
CCOC(=O)c1oc2nc3c(cc2c1N)COC(C)(C)C3	-4.3%	-7.9%	-1.5	-1.5	-0.2	7.94µM*
Cc1cccc(-c2nc3scc(CCNC(=O)c4ccccc4Cl)n3n2)c1	.	.	.	1.2	-0.6	.
SMILES	PKM2 activator	PTAP TSG101 blk	IL2 activator	TRPML1 blocker	TRPML1 ag	BRCA1 expr up
N=c1c(S(=O)(=O)c2ccc(Br)cc2)cc2c(=O)n3ccccc3nc2n1Cc1ccccc1	0.2%[0.46 µM]	?	-3.7	32.8	-0.8	-12.6%
CC(C)CC(=O)Nc1ccc(Nc2ccccc2)cc1	-10.4%	-4.7%	1.2	25.3	0.1	47.8%
CNC(=S)Nc1ccc([N+](=O)[O-])cc1C	2.1%	-2.8%	0.2	0.6	2.2	-14.9%
Cc1ccnc(NC(=O)c2ccc(Cl)c(S(=O)(=O)N3CCCC3)c2)c1	.	-5.0%	-3.5	-5.5	1.2	7.08µM*
COc1ccccc1C(=O)Nc1ccc(N2CCN(S(C)(=O)=O)CC2)cc1	-3.3%	-3.1%	-2.3	46.2	0.3	11.2µM*
CCOC(=O)c1c(-c2ccc(C)o2)csc1NC(=S)NC(=O)c1cccs1	?	-0.4%	0.1	-12.3	0.5	-64.4%
Cc1ccc(N/C=C/C(=O)c2ccc(C)cc2)cc1	8.0%	0.5%	0.3	-2.8	0.2	112.5%
CCOC(=O)c1cc(C(=O)Nc2ccc(C)c(F)c2)nn1C	0.6%	-1.5%	4.1	2.7	3.2	10µM*
CC(=O)c1cccc(NC(=O)c2cc(-c3ccco3)on2)c1	0.1%	-0.8%	0.8	18.6	-0.2	10µM*
CN1CCN(C(=O)c2cc(COc3ccccc3)on2)[C@@H](c2ccccc2)C1	-0.4%	0.5%	-2.1	3.8	-0.4	5.01µM*
O=C(/C=C/c1ccc2c(c1)OCCCO2)c1ccccc1O	-30.4%	0.0%	-0.5	-9.5	3.9	101.8%
CCCCCOc1ccc(CN2CCOCC2)cc1Cl	-0.8%	-6.0%	-3.3	73.0	0.9	8.91µM*
CCOC(=O)c1cnc(SCc2ccc(C(C)(C)C)cc2)nc1N	2.2%	2.6%	3.1	-21.8	8.1	?
Cc1occc1C(=O)N/N=C/c1ccc(Br)s1	-27.2%	-0.3%	0.4	-0.9	-0.5	8.91µM*
CC1CCc2sc(C(=O)NCc3ccccn3)cc2C1 (stereo not given)	.	3.0%	1.1	10.8	-0.5	11.2µM*
Nc1ccc(C#Cc2ccc3oc4ccccc4c(=O)c3c2)cc1	.	1.7%	0.0	-6.9	0.0	?
O=C1c2ccccc2NC2(CCCCC2)N1c1ccc(O)cc1	-7.6%	-5.9%	0.5	?	2.2	11.2µM*
COCCCNc1c2c3c(cccc3[nH]c1=O)C(=O)c1ccccc1-2	6.8%	?	10.4	-17.5	112.6*	-51.4%
CCCCNC(=S)N1CCN(c2nc3ccccc3s2)CC1	14.3%	-9.4%	-0.3	-18.9	0.6	-0.9%
CCCN(CC(=O)Nc1ccccc1C)C(=O)c1ccc(N2CCCC2=O)cc1	.	-7.6%	0.9	3.5	-2.1	3.4%
